High-throughput results: PubChem BioAssay, several laboratories
Most compounds without a hit are left out; they make up all but 3.7% or so of the library.
PfHsp90 yeast 2 = growth inhibition of PfHsp90-expressing yeast, primary screen, antimalarial PfHsp90 inhibitor project, S. cerevisiae, BacTiter-Glo luminescence, single point, set 2 | AID 504621, 2011 | BacTiter-Glo ATP, 48 h; yeast lacking PDR1 and PDR3 efflux regulators | 0.32% of 310,000 active | inhibition, % at 9.4 µM;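 active means every replicate shows inhibition above about 80%, whatever the replicate mean, limit read from the data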
TIM10 inh = growth inhibitors of isogenic TIM10 control yeast, primary screen, counter-screen for tim10-1 yeast inhibitor project, luminescence, uHTS; S. cerevisiae TIM10 strain growth, BacTiter-Glo luminescence, 24 h; inhibition, % at 10 µM; 1.4% of 330,000 active; AID 463195, 2010;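 active means inhibition of 40% or more at the single tested concentration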;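 further: wild-type TIM10 isogenic control strain grown at permissive 25 °C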
tim10-1 inh = growth inhibitors of tim10-1 mutant yeast, primary screen, luminescence, uHTS | S. cerevisiae tim10-1 ts strain growth, BacTiter-Glo, 24 h | inhibition, % at 20 µM | 2.2% of 330,000 active;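 active means inhibition of at least 40%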;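 further: mutant grown at 25 °C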
Rce1 inh = yeast Rce1p protease inhibitors, primary screen, biochemical, fluorescence, cell-free homogeneous. CAAX prenyl protease 2 (Saccharomyces cerevisiae (strain ATCC 204508 / S288c)), Q03530. yeast membranes, quenched prenylated peptide cleavage fluorescence. calls only. 0.27% of 290,000 active. AID 2563, 2010;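 active means fall in fluorescence gain of 50% or more versus controls, with final raw signal at or below 3038400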
Target sequence (Q03530 whole entry, looked up): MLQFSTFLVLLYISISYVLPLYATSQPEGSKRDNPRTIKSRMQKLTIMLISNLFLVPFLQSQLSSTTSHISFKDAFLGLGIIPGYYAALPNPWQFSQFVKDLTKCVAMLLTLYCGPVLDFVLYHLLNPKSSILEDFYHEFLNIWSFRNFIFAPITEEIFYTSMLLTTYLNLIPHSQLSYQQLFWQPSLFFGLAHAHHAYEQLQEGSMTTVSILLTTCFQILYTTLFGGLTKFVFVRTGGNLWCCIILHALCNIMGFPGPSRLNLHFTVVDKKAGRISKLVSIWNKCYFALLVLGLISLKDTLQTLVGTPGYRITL
tim23-1 inh = growth inhibitors of tim23-1 mutant yeast, primary screen, luminescence, uHTS. S. cerevisiae tim23-1 growth, BacTiter-Glo luminescence, 24 h. inhibition, % at 20 µM. 1.3% of 330,000 active;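 active means growth inhibition of the mutant yeast at or above 50%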;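 further: temperature-sensitive mutant grown at 25 °C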
tim23-1 conf = tim23-1 mutant yeast growth inhibitors, confirmation, luminescence, single concentration | shares compounds with tim23-1 inh | S. cerevisiae tim23-1 growth, BacTiter-Glo luminescence, 24 h | inhibition, % at 20 µM | 83% of 4,400 active | AID 463218, 2010;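 active means inhibition above about 39% in either of two replicate wells at 20 µM, limit read from the data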;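 further: temperature-sensitive tim23-1 mutant grown at 25 °C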
Hits are given with their value; i = inactive; nt = not tested or not shown; ! = not confirmed by another sample.

SMILES	PfHsp90 yeast 2	TIM10 inh	tim10-1 inh	Rce1 inh	tim23-1 inh	tim23-1 conf
CC1(c2ccccc2)CC(C)(C)n2c(O)c(C3=NC(=S)NC3=O)c3cccc1c32 (stereo not given)	i	i	i	i	i	nt
O=C(c1ccccc1)N1N=C(c2cccs2)CC1c1ccccc1O (stereo not given)	i	i	i	i	56.6	43.4
COc1ccc(C(=O)NC(=S)N2CCC(C)CC2)cc1Br	i	i	i	i	56.9	i
CN(c1ccccc1)S(=O)(=O)c1cccc(C(=O)OCC(=O)NCCCN2CCCC2=O)c1	i	i	i	i	i	nt
Cc1ccc2c(c1)C(=O)C(=O)N2Cc1ccccc1	i	i	i	nt	73	62
Cc1sc2ncn(CC(=O)N3CCC(C(N)=O)CC3)c(=O)c2c1S(=O)(=O)N1CC(C)CC(C)C1 (stereo not given)	i	i	i	i	i	nt
Cc1ccccc1OCCN1C(=O)NC2(CCc3ccccc32)C1=O (stereo not given)	i	i	i	nt	i	nt
O=[N+]([O-])c1ccc(N/N=C/c2cccc(O)c2O)cc1	i	i	i	i	i	nt
CCCC(=O)NC(c1ccccc1)c1ccc2cccnc2c1O (stereo not given)	113.3	i	i	nt	58.1	60.2
Cc1ccc(N=Cc2cc(Cl)cc(Cl)c2O)nc1	i	i	i	i	66.0	75.9
CCCCCCCCn1c(=O)c(C(=O)OC)c(N)c2ccccc21	nt	i	i	i	64	44
O=[N+]([O-])c1cccc(NC(=S)N2CCc3ccccc3C2)c1	i	i	i	i	52	55
CCSc1nnc(NC(=O)c2nn(C(C)C)c(=O)c3ccccc23)s1	i	i	i	i	57	37
c1cnc2c(c1)ccc1cccnc12	125!	i	i	i	59!	44
Oc1ccc(/C=N/Nc2cccc(Cl)n2)c(O)c1	i	i	i	i	56	44
COc1cccc(NC(=O)c2ccccc2)c1	i	i	i	nt	57	64
Cc1oc(-c2ccccc2Cl)nc1CS(=O)CC(=O)NCc1ccco1 (stereo not given)	i	i	i	i	i	nt
S=c1[nH]nc(COc2ccc(Cl)cc2)n1-c1ccc(Cl)cc1	i	i	i	i	51	41
Cc1ccc(/C=C2\C(=O)Nc3ccccc32)o1	i	i	i	i	i	nt
C=CCNC(=S)N/N=C(\C)c1ccccn1	i	i	i	i	60.9	50.8
CC[C@@H]1C(c2ccc(F)cc2)=NN(c2ccc(Br)cc2)[C@H]1C(=O)N1CCOC1=O	i	i	i	nt	58	44
C=CCNC(=O)c1ccc2c3n(nc2c1)-c1ccc(Cl)cc1CO3	i	i	i	i	59	50
COc1ccc(C(=O)COC(=O)c2cncc(Br)c2)cc1	i	i	i	nt	65	75
CCCCC(=O)NC(c1ccc(C(C)C)cc1)c1ccc2cccnc2c1O (stereo not given)	89.7	i	i	i	57.8	59.2
Oc1c(C(c2ccccc2Cl)N2CCCC2)ccc2cccnc12 (stereo not given)	119	i	i	i	65	59
SMILES	PfHsp90 yeast 2	TIM10 inh	tim10-1 inh	Rce1 inh	tim23-1 inh	tim23-1 conf
Fc1ccccc1-c1nc(NCc2ccccc2)c2ccccc2n1	nt	i	i	i	50.3	i
COc1cc2c(cc1OC)C(C)N(C(=O)c1cccs1)CC2 (stereo not given)	i	i	i	i	i	nt
CCCN(C(=O)c1ccc([N+](=O)[O-])c(C)c1)c1c(N)n(Cc2ccccc2)c(=O)[nH]c1=O	i	i	i	nt	53	60
O=C(CCSCCc1ccccn1)Nc1c(F)c(F)c(F)c(F)c1F	i	i	i	i	i	nt
O=C(OCC(=O)N1CCc2ccccc21)c1ccc([N+](=O)[O-])o1	i	i	i	nt	69.7	73.2
COc1ccc(C2CC(=O)Oc3cc(O)ccc32)cc1 (stereo not given)	i	i	i	nt	57	46
N/C(=N\OC(=O)CCCOc1ccccc1)c1ccc(Br)cc1	i	i	i	i	i	nt
Fc1ccccc1CSc1nnc(-c2cnccn2)n1Cc1ccco1	i	i	i	i	i	nt
Cc1nc(N)sc1C(=O)N1N=N1	i	i	i	i	i	nt
C=C(C)C1Cc2nc(N)nc(C)c2C1 (stereo not given)	i	i	i	i	i	nt
O=C(c1cncc(Br)c1)N1CCN(S(=O)(=O)c2ccc(Cl)cc2)CC1	i	i	i	i	i	nt
CCCCN(C)C(=O)C1CCN(Cc2cccc(OCc3ccccc3)c2)CC1	i	i	i	i	i	nt
COc1ccc(-c2cc(C(F)(F)F)n3nc(C(=O)NCc4ccco4)cc3n2)cc1OC	i	i	i	i	i	nt
Cc1ccc(OCCN2C(=O)C(=O)c3cccc(C)c32)cc1	i	i	i	i	i	nt
Cc1ccc(NC(=O)CN(C)C(=O)CSc2nnc(C(F)(F)F)n2C)cc1	i	i	i	i	i	nt
O=C(Nc1cccc2ncccc12)c1cccc(F)c1	i	i	i	i	i	nt
Cc1nnc(Sc2nc3ccccc3o2)c2ccccc12	i	i	i	i	i	nt
CCCCCCCCCCOC(=O)Cn1c(COc2ccccc2)[n+](C)c2ccccc21	i	i	i	i	i	nt
C=CCNC(=O)C(=O)Nc1ccc2c(c1)N(S(=O)(=O)c1cccs1)CCC2	i	i	i	i	51	42
COCCCNC(=O)/C(C#N)=C/c1ccc(OCC(=O)O)c(OC)c1	i	i	i	i	i	nt
Cc1ccc(C(=O)Nc2nc(COc3ccccc3)cs2)s1	i	i	i	i	51.7	i
CN(CC(=O)Nc1ncn[nH]1)S(=O)(=O)c1ccc(Br)cc1	i	i	i	i	i	nt
CCCCC(=O)NC(c1ccccc1)c1ccc2cccnc2c1O (stereo not given)	114.8	i	i	nt	66.3	57.5
CCOC(=O)C1=C(C2=CCCCC2)c2ccc(OC)cc2N(S(=O)(=O)C(F)(F)F)C1C(=O)OCC (stereo not given)	i	i	i	nt	53	40
CC(=O)NC(c1ccc(C(C)C)cc1)c1ccc2cccnc2c1O (stereo not given)	107.9	i	i	i	58.1	60.1
SMILES	PfHsp90 yeast 2	TIM10 inh	tim10-1 inh	Rce1 inh	tim23-1 inh	tim23-1 conf
COC(=O)n1c(=S)oc2cc(Cl)ccc21	nt	i	i	i	78	79
COc1cccc(NC(=O)CCC2CCN(C(=O)c3ccc(C(C)=O)s3)CC2)c1	i	i	i	i	i	nt
O=C(c1ccc2ccccc2c1)C1CCCN(C(=O)c2noc3c2CCCC3)C1 (stereo not given)	i	i	i	i	i	nt
CCOC(=O)C1=C(C)N=c2s/c(=C\c3ccc(OCC(=O)O)cc3)c(=O)n2C1c1ccccc1 (stereo not given)	i	i	i	i	i	nt
CCOC(=O)C1CCCN(C(=O)CSc2nccn2C)C1 (stereo not given)	i	i	i	nt	i	nt
Cc1nc(NC(=O)/C=C/c2ccccc2)sc1C(=O)Nc1ccc(Cl)cc1	i	i	i	i	i	nt
CC(C)N=C(N)N=C(N)Nc1ccc(Cl)cc1	i	i	i	nt	i	nt
